Assay [1] can be described thus: qHTS assay to identify small molecule antagonists of the glucocorticoid receptor (GR) signaling pathway - cell viability counter screen (AID 720693). Also: nearly all actives have a fitted effect of over 55% in size. Also: potency is read from the fitted curve at half-maximal effect. A general note: qHTS replaces the single test concentration by a dilution series.
Assay [2] in a line: qHTS assay for identifying genotoxic compounds that show differential cytotoxicity against isogenic chicken DT40 cell lines with known DNA damage response pathways - wild type cell line (AID 743012). Also: nearly all actives have a fitted effect of over 60% in size. Also: potency is read from the fitted curve at half-maximal effect. Put shortly:
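Viability of DNA repair-proficient chicken DT40 cells was assessed by CellTiter-Glo luminescence following 40 h compound exposure at 37 C/5% CO2.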

Assay [3] is described as follows: qHTS assay for identifying genotoxic compounds that show differential cytotoxicity against isogenic chicken DT40 cell lines with known DNA damage response pathways - Rev3 mutant cell line (AID 743014). Also: nearly all actives have a fitted effect of over 55% in size. Also: potency is read from the fitted curve at half-maximal effect.
Assay [4] in a line: qHTS assay for identifying genotoxic compounds that show differential cytotoxicity against isogenic chicken DT40 cell lines with known DNA damage response pathways - Rad54/Ku70 mutant cell line (AID 743015). Also: nearly all actives have a fitted effect of over 60% in size. Also: potency is read from the fitted curve at half-maximal effect.
Assay [5] is described as follows: qHTS assay to identify small molecule antagonists of the androgen receptor (AR) signaling pathway using the MDA cell line - cell viability counter screen (AID 743041; also: nearly all actives have a fitted effect of over 45% in size). Put shortly: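 In this qHTS counter assay, fluorescence intensity after CellTiter-Fluor addition indicated viability of MDA-kb2 AR-luc cells given compounds and R1881 for 16 h at 37C.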
Assay [6] can be described thus: qHTS assay to identify small molecule antagonists of the thyroid receptor (TR) signaling pathway - cell viability counter screen (AID 743064). Also: nearly all actives have a fitted effect of over 50% in size. Also: potency is read from the fitted curve at half-maximal effect. Put shortly: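 GH3.TRE-Luc cells, 4 h pre-plating; cpd + T3 1 nM final; 37 °C 23.5 h; CellTiter-Fluor 30 min; fluorescence read.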
Assay [7] deals with thyroid hormone receptor (rat, GH3 cells). Kind of assay: qHTS assay to identify small molecule agonists of the thyroid receptor (TR) signaling pathway (AID 743066; calls by dose curve).
The nature of assay [8]: qHTS assay to identify small molecule antagonists of the estrogen receptor alpha (ER-alpha) signaling pathway - cell viability counter screen (AID 743074; calls by dose curve;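 also: HEK293 cells carrying ER-alpha-UAS-bla reporter stimulated with 17beta-estradiol; nearly all actives have a fitted effect of over 45% in size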).
A short description of assay [9]: qHTS assay to identify small molecule antagonists of the estrogen receptor alpha (ER-alpha) signaling pathway using the BG1 cell line - cell viability counter screen (AID 743081).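 Also: compound given together with 17beta-estradiol as the ER stimulus; series mostly up to about 70 µM; nearly all actives have a fitted effect of over 45% in size.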
The target in the next assay is Aromatase (Homo sapiens) (UniProt P11511). The assay can be described thus: qHTS assay to identify aromatase inhibitors (AID 743083). Also: nearly all actives have a fitted effect of over 55% in size. Also: potency is read from the fitted curve at half-maximal effect.
Sequence of Aromatase (Homo sapiens) (P11511 whole entry, looked up): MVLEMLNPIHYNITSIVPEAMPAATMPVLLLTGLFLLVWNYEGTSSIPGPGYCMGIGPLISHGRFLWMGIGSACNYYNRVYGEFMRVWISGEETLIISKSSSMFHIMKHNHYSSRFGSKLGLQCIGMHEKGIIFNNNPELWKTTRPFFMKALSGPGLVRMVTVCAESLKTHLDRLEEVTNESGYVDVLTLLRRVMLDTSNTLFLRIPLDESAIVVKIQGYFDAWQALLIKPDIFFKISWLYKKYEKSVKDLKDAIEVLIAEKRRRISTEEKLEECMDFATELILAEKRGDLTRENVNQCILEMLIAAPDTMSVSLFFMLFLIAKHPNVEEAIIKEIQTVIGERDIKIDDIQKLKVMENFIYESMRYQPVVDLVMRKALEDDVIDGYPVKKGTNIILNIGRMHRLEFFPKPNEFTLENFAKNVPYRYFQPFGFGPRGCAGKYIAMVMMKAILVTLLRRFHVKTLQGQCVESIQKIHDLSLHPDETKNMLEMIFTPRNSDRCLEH
Assay [10] in a line: qHTS assay to identify small molecule antagonists of the androgen receptor (AR) signaling pathway - cell viability counter screen (AID 743033; also: nearly all actives have a fitted effect of over 45% in size).
The nature of assay [11]: qHTS assay to identify small molecule antagonists of the thyroid receptor (TR) signaling pathway (AID 743065). Also: nearly all actives have a fitted effect of over 55% in size. Also: potency is read from the fitted curve at half-maximal effect. The gist of the method:
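GH3.TRE-Luc rat pituitary cells carrying two TR response elements driving luciferase were plated for 4 h, given compound plus 1 nM T3 (final), and incubated 23.5 h at 37 C. ONE-Glo luminescence measured reporter inhibition; CellTiter-Fluor fluorescence tracked cytotoxicity.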

In assay [12] the target is Estrogen receptor (Homo sapiens) (UniProt P03372). Kind of assay: qHTS assay to identify small molecule antagonists of the estrogen receptor alpha (ER-alpha) signaling pathway (AID 743069; active = well fitted curve in the direction sought with a large enough effect in the signal ratio in the repeat runs, not every such curve was filed as active; inconclusive = weak or mixed curves, or effect the other way; inactive = no such curve, though single readings can be large or run the other way; the % refers to the signal ratio; also: potency is read from the fitted curve at half-maximal effect). The gist of the method: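 A 17beta-estradiol challenge was applied right after compound transfer to ER-alpha-UAS-bla HEK293 cells previously kept in charcoal-stripped serum. Plates stood 18 hr at 37C and 5% CO2; fluorescence was read following 2 hr FRET substrate loading at room temperature.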
Sequence of Estrogen receptor (Homo sapiens) (P03372 whole entry, looked up): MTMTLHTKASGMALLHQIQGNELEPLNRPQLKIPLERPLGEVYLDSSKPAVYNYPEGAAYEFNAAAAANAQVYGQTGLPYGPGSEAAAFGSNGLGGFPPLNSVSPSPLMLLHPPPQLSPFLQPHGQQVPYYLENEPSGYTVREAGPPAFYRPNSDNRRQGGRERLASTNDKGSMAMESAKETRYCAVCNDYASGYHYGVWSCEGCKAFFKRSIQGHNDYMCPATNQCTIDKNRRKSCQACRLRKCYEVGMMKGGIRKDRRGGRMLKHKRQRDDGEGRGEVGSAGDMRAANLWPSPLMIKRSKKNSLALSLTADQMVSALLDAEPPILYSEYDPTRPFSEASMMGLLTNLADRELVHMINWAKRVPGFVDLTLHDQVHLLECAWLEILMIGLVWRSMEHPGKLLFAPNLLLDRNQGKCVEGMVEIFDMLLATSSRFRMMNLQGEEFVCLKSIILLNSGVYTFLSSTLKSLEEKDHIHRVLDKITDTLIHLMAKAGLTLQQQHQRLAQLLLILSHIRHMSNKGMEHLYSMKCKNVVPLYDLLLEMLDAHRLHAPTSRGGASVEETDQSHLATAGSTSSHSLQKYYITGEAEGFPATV

Assay [13] has the same target. The assay can be described thus: qHTS assay to identify small molecule agonists of the estrogen receptor alpha (ER-alpha) signaling pathway (AID 743075; calls by dose curve;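 also: HEK293 GripTite cells with ER-alpha and UAS-driven beta-lactamase reporter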; also: potency is read from the fitted curve at half-maximal effect).
Assay [14] in a line: qHTS assay to identify small molecule antagonists of the estrogen receptor alpha (ER-alpha) signaling pathway using the BG1 cell line (AID 743080; calls by dose curve;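 also: BG1 cells stimulated with 17beta-estradiol alongside compound; series mostly up to about 70 µM; nearly all actives have a fitted effect of over 25% in size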). The gist of the method: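 BG1-Luc-4E2 cells (endogenous full-length ER-alpha, 4xERE luciferase) hormone-starved 5 days in charcoal-stripped FBS, plated 4,000/well for 24 h, then compound plus 17beta-estradiol for 21.5 h at 37 C; ONE-Glo luminescence read.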

In assay [15] the target is Estrogen receptor (Homo sapiens) (UniProt P03372). The assay can be described thus: qHTS assay to identify small molecule agonists of the estrogen receptor alpha (ER-alpha) signaling pathway using the BG1 cell line (AID 743079). Also: nearly all actives have a fitted effect of over 20% in size.
For assay [16], the target named is Androgen receptor (Homo sapiens) (UniProt P10275). Kind of assay: qHTS assay to identify small molecule agonists of the androgen receptor (AR) signaling pathway using the MDA cell line (AID 743040; also: nearly all actives have a fitted effect of over 20% in size). Put shortly: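 Cell-based luciferase reporter: MDA-kb2, MMTV promoter (AR + GR response elements). 16 h compound exposure at 37C; ONE-Glo, 30 min RT, luminescence.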
Sequence of Androgen receptor (Homo sapiens) (P10275 whole entry, looked up): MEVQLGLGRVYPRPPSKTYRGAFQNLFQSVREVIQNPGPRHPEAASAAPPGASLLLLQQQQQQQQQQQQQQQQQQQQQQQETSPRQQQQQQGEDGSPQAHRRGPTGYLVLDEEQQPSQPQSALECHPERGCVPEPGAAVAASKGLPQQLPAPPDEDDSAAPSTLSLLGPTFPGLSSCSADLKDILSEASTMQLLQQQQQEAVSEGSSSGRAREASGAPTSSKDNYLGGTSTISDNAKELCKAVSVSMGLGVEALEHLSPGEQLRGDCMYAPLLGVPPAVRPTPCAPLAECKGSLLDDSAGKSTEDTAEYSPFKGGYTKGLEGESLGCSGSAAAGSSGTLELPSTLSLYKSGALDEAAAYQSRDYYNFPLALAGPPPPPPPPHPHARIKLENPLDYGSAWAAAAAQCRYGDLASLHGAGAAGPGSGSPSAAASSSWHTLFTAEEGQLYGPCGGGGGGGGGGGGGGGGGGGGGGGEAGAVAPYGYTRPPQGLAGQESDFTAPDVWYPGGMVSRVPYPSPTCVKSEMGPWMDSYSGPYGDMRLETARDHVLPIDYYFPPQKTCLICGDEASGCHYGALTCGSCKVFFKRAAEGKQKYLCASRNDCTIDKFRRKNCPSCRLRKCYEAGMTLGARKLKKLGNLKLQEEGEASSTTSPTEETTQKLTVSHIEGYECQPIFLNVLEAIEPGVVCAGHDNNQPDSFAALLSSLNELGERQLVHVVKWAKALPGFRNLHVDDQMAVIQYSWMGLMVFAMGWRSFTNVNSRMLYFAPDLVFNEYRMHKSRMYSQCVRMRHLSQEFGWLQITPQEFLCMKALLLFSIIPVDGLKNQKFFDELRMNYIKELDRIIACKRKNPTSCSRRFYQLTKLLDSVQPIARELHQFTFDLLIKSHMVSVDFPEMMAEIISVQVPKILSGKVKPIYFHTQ

The target is the same in assay [17]. The assay can be described thus: qHTS assay to identify small molecule antagonists of the androgen receptor (AR) signaling pathway using the MDA cell line (AID 743042; also: nearly all actives have a fitted effect of over 55% in size; also: potency is read from the fitted curve at half-maximal effect). The gist of the method:
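MDA-kb2 cells (human breast carcinoma, stably carrying an MMTV-luciferase reporter responsive to AR and GR) were plated at 3,000 cells/well and preincubated 5 hr at 37C, then given compound plus R1881 agonist for 16 h. ONE-Glo luminescence was read.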

“And” between values parts separate entries of the source, which are not always exact repeats. Equal entries are not always repeated. Some compounds were tested as several samples or in several runs, with calls that do not always agree. The source made the active and inactive calls. Unless noted, calls follow the shape of the dose curve; as a rule, active = well fitted curve in the direction sought with a large enough effect in the repeat runs; inconclusive = weak or mixed curves; inactive = no such curve, though single readings can be large; an effect the other way counts as inactive or inconclusive.

On to `NCC(CC(=O)O)c1ccc(Cl)cc1` (configuration not stated), for which the Potency entry in assay [1], in assay [2], in assay [3], in [4], in assay [5] and in assay [6] was “inactive” throughout. Besides, the Potency entry (in assay [7]; in assay [8]; in assay [9]; with Aromatase (Homo sapiens)) was “inactive” throughout.
Regarding `CC1(C)[C@H](C=C(Cl)Cl)[C@@H]1C(=O)O[C@@H](C#N)c1cccc(Oc2ccccc2)c1`, the Potency entry in [1], in assay [2], in assay [3], in [10], in [5] and in assay [6] was “inactive” throughout. The Potency result in [11], in assay [7], in assay [12], in assay [8], in assay [13] and in assay [14] was “inactive” each time. The Potency result (in [9]; in the assay with Aromatase (Homo sapiens)) was “inactive” in each case.
Turning to `COCC(C)N(C(=O)CCl)c1c(C)csc1C` (configuration not stated), the Potency result in [1], in assay [5], in assay [11], in assay [7], in assay [8] and in assay [13] was “inactive” throughout. In addition, the Potency result in assay [15], in assay [14] and in [9] was “inactive” each time. In addition, the Potency entry in assay [2] is “inactive and 17.2 µM (active)”; in [3] it was “inactive and 15.4 µM (active)”; in assay [4] it was “inactive and 17.2 µM (active)”; in assay [12], “inactive and 30.9 µM [inconclusive] (active)”; in the assay with Aromatase (Homo sapiens), “inactive and 34.4 µM (active)”.
On to `NS(=O)(=O)C(F)(F)C(F)(F)C(F)(F)C(F)(F)C(F)(F)C(F)(F)C(F)(F)C(F)(F)F`, for which the Potency in assay [1] was 54.9 µM (active); in assay [2] it was 54.5 µM (active); in assay [3], 34.4 µM (active); in assay [17], 68.6 µM (active); in [6], 61.1 µM (active); in assay [11] it was 61.1 µM (active). Also, in assay [13], the Potency is 43.6 µM [inconclusive] (active). Besides, the Potency result (in [10]; in assay [16]; in [7]; in assay [15]; with Aromatase (Homo sapiens)) was “inactive” throughout.
With `CC(=O)[C@H]1CC[C@H]2[C@@H]3CC[C@H]4C[C@](C)(O)CC[C@]4(C)[C@H]3CC[C@]12C`, the Potency result in assay [1], in [2], in assay [4], in [10], in assay [5] and in assay [6] was “inactive” each time. For the same compound, the Potency result in assay [11], in [7], in assay [12], in [8], in [13] and in assay [15] was “inactive” each time. Besides, the Potency entry (in [14]; in [9]; with Aromatase (Homo sapiens)) was “inactive” each time.
Turning to `Nc1nc(=S)[nH][nH]1`, the Potency result in [1], in assay [2], in assay [10], in assay [5], in assay [6] and in assay [11] was “inactive” in each case. The Potency entry in assay [7], in assay [12], in [8], in [13], in assay [15] and in assay [14] was “inactive” each time. Moreover, the Potency result (in [9]; with Aromatase (Homo sapiens)) was “inactive” throughout. For the same compound, in assay [3], the Potency was 48.6 µM (active).
For `NC(=O)CI`, the Potency entry in assay [1], in [2], in [3], in [10], in [5] and in assay [6] was “inactive” throughout. Besides, the Potency entry in assay [11], in assay [7], in [12], in assay [8], in assay [13] and in assay [15] was “inactive” throughout. Besides, the Potency result (in assay [14]; in assay [9]; in the assay with Aromatase (Homo sapiens)) was “inactive” throughout.
Turning to `CCOC(=O)COc1cc(-c2nn(C)c(OC(F)F)c2Cl)c(F)cc1Cl`, the Potency result in [1], in [3], in assay [10], in assay [16], in [17] and in assay [6] was “inactive” throughout. Further, the Potency result (in [11]; in assay [7]; in [8]; in the assay with Aromatase (Homo sapiens)) was “inactive” in each case. Also, the Potency in [4] is 43.3 µM (active).
Take `C=CC(=O)OCCCCO`: the Potency result in [1], in assay [5], in [7], in assay [8], in assay [15] and in [14] was “inactive” in each case. Further, the Potency result in [9] is “inactive”. Moreover, the Potency in assay [4] is 61.1 µM (active).
For the compound `C=CC(=O)NCNC(=O)C=C`, the Potency result in assay [1], in assay [16], in [5], in assay [17], in [11] and in [7] was “inactive” in each case. Moreover, the Potency result (in assay [13]; in the assay with Aromatase (Homo sapiens)) was “inactive” throughout. Moreover, the Potency in [4] was 61 µM (active).
For `CCCC(=O)Cl`, the Potency result in assay [1], in assay [2], in [4], in [5], in [6] and in assay [11] was “inactive” each time. The Potency result in [7], in assay [12], in [8], in assay [13], in assay [15] and in [14] was “inactive” in each case. Moreover, the Potency entry (in assay [9]; with Aromatase (Homo sapiens)) was “inactive” in each case.

These data come from PubChem BioAssay (Tox21).
